Laboratory results from PubChem BioAssay (EPA / NIEHS).
Some structures have more than one record in an assay (separate samples or runs), and their calls can disagree. Activity calls are given as the source filed them. How the source made its calls: active means hit-call score of the fitted dose curve at least 0.9, where 1 is the maximum; inactive means score below 0.9.

Each compound was assayed against Hypoxia-inducible factor 1-alpha (Homo sapiens) (UniProt Q16665) (assay: ATG_HIF1a_CIS: Attagene CIS-FACTORIAL HepG2 Assay for human Hypoxia Inducible Factor 1 (HIF1A) (AID 2282951)). Conditions: HepG2 Attagene cis-factorial HIF1a reporter transcription; actives raise or lower the signal.
Method: ATG_CIS is a cell-based, multiplexed-readout assay that uses HepG2, a human liver cell line, with measurements taken at 24 hours after chemical dosing in a 24-well plate.ATG_HIF1a_CIS is one of 52 assay component(s) measured or calculated from the ATG_CIS assay. It is designed to make measurements of mRNA induction, a form of inducible reporter, as detected with fluorescence intensity signals by Reverse transcription polymerase chain reaction (RT-PCR) and Capillary electrophoresis technology.Data from the assay component ATG_HIF1a_CIS was analyzed into 1 assay endpoint. This assay endpoint, ATG_HIF1a_CIS, was analyzed with bidirectional fitting relative to DMSO as the negative control and baseline of activity. Using a type of inducible reporter, measures of mRNA for gain or loss-of-signal activity can be used to understand the reporter gene at the transcription factor-level as they relate to the gene HIF1A. Furthermore, this assay endpoint can be referred to as a primary readout, because this assay has produced multiple assay endpoints where this one serves a reporter gene function. To generalize the intended target to other relatable targets, this assay endpoint is annotated to the dna binding intended target family, where the subfamily is basic helix-loop-helix protein.
Human liver HepG2 cells are transiently transfected with multiple reporter transcription units (MRTUs) in 6-well plates using FuGene 6 reagent (Roche; 3 ml FuGene/1 mg DNA). The MRTU constructs are regulated by a cis-regulating element (promoter). […] A major difference between the CIS and TRANS system is that in CIS activities of endogenous TFs are measured, whereas the TRANS assay evaluates changes in activities of exogenous, chimeric NR-Gal4 proteins. […] At the end of 24 hour incubation, total RNA was isolated using TriZol reagent (Invitrogen). The isolated RNA is then reverse-transcribed using oligo(dT) primer and Mo-MLV reverse transcriptase (Invitrogen) with DNAse I (Ambion) treatment for 30 min. The one-tenth of the produced cDNA was amplified by PCR using Taq DNA polymerase (Invitrogen) and two reporter sequence-specific primers. The PCR products were fluorescently labeled by primer extension with 6-arboxyfluorescein (6-FAM) 5'-labeled reporter sequence-specific primer (2 min at 95 C, 20 s at 68 C and 10 min at 72 C) and these products were digested with 5U of HpaI (New England Biolabs) for 2h at 37 C. The fragments were purified using Qiaquick PCR columns (Qiagen), analyzed on an ABI 3130xL genetic analyzer (Applied Biosystems) with peak positions identified by using a set of X-rhodamine (ROX)-labeled MapMarker1000 molecular weight standards (BioVentures). The raw capillary electrophoresis data was processed using Attagraph software (Attagene).

Chain of Hypoxia-inducible factor 1-alpha (Homo sapiens) (Q16665 whole entry, looked up): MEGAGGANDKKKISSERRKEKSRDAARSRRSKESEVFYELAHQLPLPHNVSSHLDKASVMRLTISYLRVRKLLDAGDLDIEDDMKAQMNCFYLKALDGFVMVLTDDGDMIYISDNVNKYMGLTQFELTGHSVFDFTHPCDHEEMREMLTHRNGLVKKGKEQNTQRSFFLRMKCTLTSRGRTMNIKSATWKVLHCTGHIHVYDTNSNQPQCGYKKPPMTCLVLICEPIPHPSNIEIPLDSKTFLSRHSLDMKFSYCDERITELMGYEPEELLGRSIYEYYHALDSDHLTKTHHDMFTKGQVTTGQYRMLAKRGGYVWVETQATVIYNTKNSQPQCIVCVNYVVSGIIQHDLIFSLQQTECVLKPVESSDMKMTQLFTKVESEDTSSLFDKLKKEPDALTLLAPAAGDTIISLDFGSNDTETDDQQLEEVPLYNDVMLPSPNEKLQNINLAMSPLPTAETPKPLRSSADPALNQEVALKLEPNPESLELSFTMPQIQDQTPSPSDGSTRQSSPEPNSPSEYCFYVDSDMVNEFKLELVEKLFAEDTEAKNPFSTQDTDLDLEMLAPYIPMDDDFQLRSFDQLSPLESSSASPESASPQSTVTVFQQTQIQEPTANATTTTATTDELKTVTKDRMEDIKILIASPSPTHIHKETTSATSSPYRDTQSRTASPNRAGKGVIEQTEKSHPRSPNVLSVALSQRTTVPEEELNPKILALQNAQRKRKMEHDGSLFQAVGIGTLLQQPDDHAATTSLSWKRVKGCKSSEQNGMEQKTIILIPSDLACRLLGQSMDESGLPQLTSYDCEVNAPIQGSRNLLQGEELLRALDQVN

Row | SMILES | outcome | AC50
1 | O=C1CCCN1 | inactive | 
2 | CCCCP(CCCC)CCCC | inactive | 
3 | CN(C)N=O | inactive | 
4 | CCOC(=O)/C=C(C)/C=C/C[C@@H](C)CCCC(C)C |  | 24.4 µM (active)
5 | CCN1CCC2(CC1)COc1cc3c(cc12)N(C(=O)c1ccc(-c2ccc(-c4nnc(C)o4)cc2C)cc1)CC3 | inactive | 
6 | CCC(=O)C(CC(C)N(C)C)(c1ccccc1)c1ccccc1 (stereo not given) | inactive | 
7 | COc1cccc(C=O)c1 | inactive | 
8 | O=C(Cc1ccccc1)c1ccccc1 | inactive | 
9 | O=C(OC1CCCCC1)c1ccccc1C(=O)OC1CCCCC1 |  | 11.2 µM (active)
10 | Cc1ccc2ccccc2c1C | inactive | 
11 | CCCCOCCOC(C)=O | inactive | 
12 | O=C(O)C(F)(F)C(F)(F)C(F)(F)C(F)(F)C(F)(F)C(F)(F)F | inactive | 
13 | OCc1ccco1 | inactive | 
14 | Cn1sc(Cl)cc1=O | inactive | 
15 | CN(CCCC(=O)c1cccnc1)N=O | inactive | 
16 | O=C1C2(Cl)C3(Cl)C4(Cl)C(Cl)(Cl)C5(Cl)C3(Cl)C1(Cl)C5(Cl)C24Cl (stereo not given) | inactive | 
17 | Cc1ccc(N)cc1Cl | inactive | 
18 | CC(C#N)CCC#N (stereo not given) | inactive | 
19 | CC(C)CCCCCCOC(=O)c1ccccc1C(=O)OCCCCCCC(C)C | inactive | 
20 | N#Cc1ccccn1 | inactive | 

Row | SMILES | outcome | AC50
21 | Cc1ccccc1N | inactive | 
22 | CCC(=O)c1ccccc1 | inactive | 
23 | O=C(Cl)c1ccc(Cl)cc1 | inactive | 
24 | Fc1ccc(C2(Cn3cncn3)OC2c2ccccc2Cl)cc1 (stereo not given) | inactive | 
25 | COP(=O)(OC)OC | inactive | 
26 | O=C(O)C(F)(F)C(F)(F)C(F)(F)C(F)(F)C(F)(F)C(F)(F)C(F)(F)C(F)(F)C(F)(F)C(F)(F)F | inactive | 23.2 µM (active)
27 | COP(=S)(OC)Oc1c(Cl)cc(C)cc1Cl | inactive | 
28 | C=CCc1ccc(OC)cc1 | inactive | 
29 | CN(C)P(=O)(N(C)C)N(C)C | inactive | 
30 | O=C(NCO)NCO | inactive | 
31 | Cl/C=C/Cl | inactive | 
32 | O=C/C=C/c1ccccc1 | inactive | 
33 | Nc1ccc(N=Nc2ccc(-c3ccc(N=Nc4c(S(=O)(=O)O)cc5cc(S(=O)(=O)O)c(N=Nc6ccccc6)c(O)c5c4N)cc3)cc2)c(N)c1 | inactive | 
34 | BrCCBr | inactive | 
35 | Clc1nc(Cl)nc(Cl)n1 | inactive | 
36 | COc1cc(-c2ccc(N)c(OC)c2)ccc1N | inactive | 
37 | ClC1(Cl)C2(Cl)C3(Cl)C4(Cl)C(Cl)(Cl)C5(Cl)C3(Cl)C1(Cl)C5(Cl)C24Cl (stereo not given) | inactive | 
38 | C[C@H]1O[C@@H](O[C@H]2[C@@H](O)C[C@H](O[C@H]3[C@@H](O)C[C@H](O[C@H]4CC[C@@]5(C)[C@H](CC[C@@H]6[C@@H]5CC[C@]5(C)[C@@H](C7=CC(=O)OC7)CC[C@]65O)C4)O[C@@H]3C)O[C@@H]2C)C[C@H](O)[C@@H]1O | inactive | 
39 | C(=NC1CCCCC1)=NC1CCCCC1 | inactive | 
